A short description of assay [1]: optical density shifts of acrAB sulA E. coli – strain DRC41, OD650, 48 h, E. coli filamentation inducer project, primary screen (AID 1152).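 Further: E. coli MC1000 strain DRC41 lacking acrAB efflux pump and sulA.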 To be noted: higher = more signal, called active from +8 up or from −8 down.
Assay [2] is described as follows: probe aLefty1 binding on compound microarray – biochemical, small-molecule microarray, 635/667 nm fluorescence, primary screen (AID 1153).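 Further: score merges spot fluorescence with signal-to-noise ratio from the scanned slide images.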 To be noted: higher = more signal.
Assay [3] can be described thus: plasmodial surface anion channel blockers, osmotic lysis – cell-based, P. falciparum Indochina, OD700, 1 h, primary screen (AID 1154). To be noted: P. falciparum Indochina infected RBC osmotic lysis, higher = more signal, called active from +8 up or from −8 down.
Assay [4] can be described thus: plasmodial surface anion channel blockers, osmotic lysis – cell-based, P. falciparum Indochina, OD700, 2 h, primary screen (AID 1155).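 Further: lysis reports solute entry through the parasite surface anion channel PSAC.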 To be noted: P. falciparum Indochina infected erythrocytes, higher = more signal, called active from +8 up or from −8 down.
Assay [5] is described as follows: changes in parasitized red cell lysis, either direction – P. falciparum Indochina, OD700, 3 h, PSAC antagonist project, primary screen (AID 1156). To be noted: P. falciparum-infected erythrocytes, osmotic lysis, higher = more signal, called active from +8 up or from −8 down.
Assay [6] can be described thus: plasmodial surface anion channel blockers, osmotic lysis – cell-based, P. falciparum Indochina, OD700, 18 h, primary screen (AID 1157). To be noted: P. falciparum Indochina infected erythrocytes, osmotic lysis OD700, 18 h; higher = more signal, called active from +8 up or from −8 down.
Assay [7] is described as follows: S6 kinase pathway phospho-S6 level changes – cell-based, A549, cytoblot, luminescence, serum-stimulated, primary screen (AID 1158).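 Further: serum-stimulated A549 lung adenocarcinoma cells; signal is phosphorylated S6 detected by cytoblot immunostaining with HRP secondary.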 To be noted: 5 h, higher = more signal.
The target in assay [8] is NADPH oxidase 2 (Homo sapiens) (UniProt P04839). The assay can be described thus: compounds shifting NOX2 Amplex Red fluorescence – cell-based, HEK293-NOX2, PMA-stimulated, NOX inhibitor project, primary screen (AID 1159). Further: test concentration not given here. To be noted: 45 min, higher = more signal, called active from +8 up or from −8 down.
NADPH oxidase 2 (Homo sapiens), sequence (P04839 whole entry, looked up): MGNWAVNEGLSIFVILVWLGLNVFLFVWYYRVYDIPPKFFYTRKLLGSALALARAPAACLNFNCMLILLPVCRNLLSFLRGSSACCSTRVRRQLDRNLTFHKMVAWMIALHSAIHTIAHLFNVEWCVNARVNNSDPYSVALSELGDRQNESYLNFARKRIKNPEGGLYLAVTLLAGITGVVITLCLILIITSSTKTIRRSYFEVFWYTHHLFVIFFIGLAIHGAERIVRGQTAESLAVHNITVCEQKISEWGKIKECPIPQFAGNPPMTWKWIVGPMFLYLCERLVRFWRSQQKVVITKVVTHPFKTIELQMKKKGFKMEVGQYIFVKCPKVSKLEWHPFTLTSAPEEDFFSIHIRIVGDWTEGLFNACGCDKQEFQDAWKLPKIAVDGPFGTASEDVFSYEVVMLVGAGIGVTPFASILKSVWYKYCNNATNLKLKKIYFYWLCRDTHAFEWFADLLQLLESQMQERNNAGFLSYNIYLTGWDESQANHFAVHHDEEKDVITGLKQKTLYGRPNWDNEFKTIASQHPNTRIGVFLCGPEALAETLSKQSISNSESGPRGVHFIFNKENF
For assay [9], the target named is NADPH oxidase 4 (Homo sapiens) (UniProt Q9NPH5). The assay can be described thus: compounds shifting NOX4 Amplex Red fluorescence – cell-based, HEK293-NOX4, tetracycline-induced, NOX inhibitor project, primary screen (AID 1160). To be noted: HEK293-NOX4, Amplex Red H2O2 fluorescence, 45 min; higher = more signal, called active from +8 up or from −8 down.
NADPH oxidase 4 (Homo sapiens), sequence (Q9NPH5 whole entry, looked up): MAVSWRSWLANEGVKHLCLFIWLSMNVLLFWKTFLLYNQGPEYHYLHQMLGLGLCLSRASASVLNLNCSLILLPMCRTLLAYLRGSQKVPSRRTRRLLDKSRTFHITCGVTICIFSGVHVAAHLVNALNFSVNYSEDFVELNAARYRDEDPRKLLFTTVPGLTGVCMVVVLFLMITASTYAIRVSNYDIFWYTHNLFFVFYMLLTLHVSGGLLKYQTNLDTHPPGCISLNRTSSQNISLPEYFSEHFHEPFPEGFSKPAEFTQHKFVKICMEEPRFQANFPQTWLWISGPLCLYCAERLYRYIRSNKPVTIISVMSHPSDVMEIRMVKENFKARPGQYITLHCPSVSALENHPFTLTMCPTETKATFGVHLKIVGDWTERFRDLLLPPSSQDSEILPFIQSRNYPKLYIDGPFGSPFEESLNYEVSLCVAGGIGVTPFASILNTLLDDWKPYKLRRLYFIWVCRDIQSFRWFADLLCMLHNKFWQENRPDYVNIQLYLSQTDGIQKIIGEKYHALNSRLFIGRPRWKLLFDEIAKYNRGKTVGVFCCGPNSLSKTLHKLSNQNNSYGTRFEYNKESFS
Assay [10] concerns the target NADPH oxidase 5 (Homo sapiens) (UniProt Q96PH1). Description: compounds shifting NOX5 Amplex Red fluorescence – cell-based, HEK293-NOX5, NOX inhibitor project, primary screen (AID 1161). To be noted: HEK293-NOX5, ionomycin, 45 min, higher = more signal.
Assay [11] is described as follows: compound effects on lung adenocarcinoma cell viability – A549, calcein-AM fluorescence, 48 h, basal, profiling panel (AID 1162). Further: test concentration not given here. To be noted: higher = more signal.
A short description of assay [12]: compound effects on differentiated 3T3-L1 adipocyte viability – cell-based, 3T3-L1 adipocytes, calcein-AM fluorescence, 48 h, basal, profiling panel (AID 1163). Further: test concentration not given here. To be noted: 3T3-L1 adipocytes viability, higher = more signal.
Assay [13] is described as follows: compound effects on hepatocellular carcinoma cell viability – HepG2, calcein-AM fluorescence, 48 h, basal, profiling panel (AID 1164). Further: test concentration not given here. To be noted: higher = more signal.
A short description of assay [14]: compound effects on multiple myeloma cell viability – MM1S, calcein-AM fluorescence, 48 h, basal, profiling panel (AID 1165).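 Further: viability of MM1S multiple myeloma cells under basal unstimulated conditions; test concentration not given here.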 To be noted: higher = more signal.
Assay [15] in a line: calcein-AM signal in unstimulated myeloma cells – cell-based, calcein-AM fluorescence, 48 h, PK04 Diversity Set, profiling panel (AID 1166).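 Further: cells grown under basal conditions without added stimulus; test concentration not given here.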 To be noted: RPMI8226 myeloma viability, higher = more signal.
Assay [16] is described as follows: JC-1 mitochondrial signal, unstimulated HepG2 cells – cell-based, JC-1 fluorescence, 24 h, 100 nL compound, profiling panel (AID 1167). Further: test concentration not given here. To be noted: HepG2 mitochondrial potential, higher = more signal.
The nature of assay [17]: JC-1 mitochondrial signal, unstimulated adipocytes – cell-based, JC-1 fluorescence, 3T3-L1 adipocytes, 24 h, 100 nL compound, profiling panel (AID 1168). Further: test concentration not given here. To be noted: JC-1 mitochondrial fluorescence, higher = more signal, called active from +8 up or from −8 down.
Assay [18] can be described thus: JC-1 mitochondrial signal, unstimulated myeloma cells – cell-based, JC-1 fluorescence, RPMI8226, 24 h, 100 nL compound, profiling panel (AID 1169). Further: test concentration not given here. To be noted: JC-1 mitochondrial potential fluorescence, higher = more signal.
Assay [19] is described as follows: JC-1 mitochondrial signal, unstimulated MM1S myeloma – cell-based, JC-1 fluorescence, 24 h, 100 nL compound, profiling panel (AID 1170). Further: test concentration not given here. To be noted: MM1S mitochondrial potential, higher = more signal.
The nature of assay [20]: resazurin metabolic signal in A549 cells – cell-based, resazurin fluorescence, 24 h, PK04 Diversity Set, profiling panel (AID 1171). Further: test concentration not given here. To be noted: A549 viability, higher = more signal, called active from +8 up or from −8 down. For orientation: The colour change of resazurin is a common sign of viable cells or microbes.

The source made the active and inactive calls.

NADPH oxidase 5 (Homo sapiens), sequence (Q96PH1 whole entry, looked up): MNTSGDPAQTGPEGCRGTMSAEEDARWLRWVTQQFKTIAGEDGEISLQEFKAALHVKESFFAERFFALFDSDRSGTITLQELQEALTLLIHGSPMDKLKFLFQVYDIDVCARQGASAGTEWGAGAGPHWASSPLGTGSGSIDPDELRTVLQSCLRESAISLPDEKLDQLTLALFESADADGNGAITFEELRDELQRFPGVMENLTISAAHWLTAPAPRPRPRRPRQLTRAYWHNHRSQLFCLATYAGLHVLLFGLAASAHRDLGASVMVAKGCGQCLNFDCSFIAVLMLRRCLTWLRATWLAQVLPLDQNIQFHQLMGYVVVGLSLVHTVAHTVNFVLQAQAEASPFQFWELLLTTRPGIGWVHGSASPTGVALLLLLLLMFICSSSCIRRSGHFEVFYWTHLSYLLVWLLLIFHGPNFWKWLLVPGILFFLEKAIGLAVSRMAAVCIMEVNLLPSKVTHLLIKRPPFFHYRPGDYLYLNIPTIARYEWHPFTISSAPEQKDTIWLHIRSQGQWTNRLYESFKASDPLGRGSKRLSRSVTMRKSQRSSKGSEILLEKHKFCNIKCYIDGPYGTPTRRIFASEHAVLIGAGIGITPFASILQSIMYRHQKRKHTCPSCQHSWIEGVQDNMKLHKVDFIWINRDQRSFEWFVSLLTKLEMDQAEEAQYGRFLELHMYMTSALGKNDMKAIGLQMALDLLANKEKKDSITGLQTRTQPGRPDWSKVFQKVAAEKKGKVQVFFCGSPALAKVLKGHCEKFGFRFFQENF

As to `COc1cccc(C[C@H]2C[C@@H](CO[Si](C(C)C)(C(C)C)C(C)C)N3C(=O)[C@@]4(C(C)=O)O[C@@]23[C@@H]2C(=O)N(C)C(=O)[C@@H]24)c1`, the z-score is -0.848 (inactive) in assay [1]; 1.31 (inactive) in assay [3]; 0.576 (inactive) in assay [4]; -0.176 (inactive) in [5]; 0.0375 (inactive) in [6]; -0.669 in [7]. The z-score in assay [8] is -0.175 (inactive); in [9] it was 0.746 (inactive); in assay [10] it was 0.181; in assay [11] it was -2.05; in [12], 0.202; in assay [13], -0.342. The z-score in assay [14] was -1.9; in assay [15] it was -1.38; in [16] it was -1.64; in assay [17], 1.29 (inactive); in [18], -0.846; in assay [19], -0.661. For the same molecule, the z-score in [20] was 0.712 (inactive). In [2], this molecule returned a composite z-score of -0.0061.
`COC(=O)[C@@]1(Cc2ccc(OC)cc2)[C@@H]2[C@@H](CC(=O)[C@H]2CC(=O)C(=O)N2CCCC2)CN1C(=O)c1ccccc1`: the z-score was -1.17 (inactive) in assay [1]; 4.55 (inactive) in [3]; 0.989 (inactive) in assay [4]; 1.07 (inactive) in assay [5]; 0.986 (inactive) in assay [6]; 0.0676 in [7]. Further, the z-score in assay [8] is -0.204 (inactive); in assay [9], 0.65 (inactive); in [10], 0.26; in assay [11], -0.515; in [12] it was 0.745; in assay [13], 0.681. The z-score in assay [14] was -2.61; in assay [15] it was -2.94; in assay [16], 0.74; in assay [17] it was -1.62 (inactive); in assay [18], -1.01; in [19], -0.787. In addition, the z-score in assay [20] is -0.189 (inactive). Besides, the composite z-score in assay [2] was found to be 2.14.
Consider `CCCCC(=C=CC[C@@H](O)c1cccc(OCCO)c1)CCO`, for which the z-score in assay [1] was 0.896 (inactive); in assay [3] it was 6.54 (inactive); in assay [4], 1.02 (inactive); in assay [5], 0.842 (inactive); in assay [6], 0.528 (inactive); in assay [7], 1.3. The z-score is -0.681 (inactive) in assay [8]; -0.283 (inactive) in assay [9]; -1.8 in assay [10]; 1.58 in assay [11]; -0.634 in assay [12]; 0.98 in assay [13]. In addition, the z-score was 0.859 in assay [14]; 0.0922 in assay [15]; 0.416 in assay [16]; 1.27 (inactive) in assay [17]; 0.044 in assay [18]; -1.09 in assay [19]. In assay [20], the z-score was 1.06 (inactive). Besides, the composite z-score in assay [2] was -0.142.
`COc1ccc(C#Cc2ccc3c(c2)[C@]2(C(=O)N3)[C@H](C(=O)Nc3nc4ccccc4s3)[C@H]3C(=O)O[C@H](c4ccccc4)[C@H](c4ccccc4)N3[C@@H]2c2ccc(OCCO)cc2)cc1`: the z-score in assay [1] is -0.368 (inactive); in assay [3], 2.85 (inactive); in assay [4], 1.41 (inactive); in [5] it was -0.521 (inactive); in assay [6] it was 0.81 (inactive); in assay [7] it was 0.13. In addition, the z-score in assay [8] was 0.578 (inactive); in assay [9], 0.0813 (inactive); in assay [10], -1.04; in assay [11], -0.255; in assay [12], 0.183; in assay [13], 0.044. For the same molecule, the z-score was -2.63 in [14]; -0.988 in [15]; -3.48 in assay [16]; -1.95 (inactive) in [17]; -1.21 in [18]; -2.1 in [19]. Moreover, the z-score in [20] was 0.135 (inactive). Besides, in assay [2], the composite z-score is -0.0186.
`CN1C=C(C(=O)OCCS(C)(=O)=O)C(C(=O)OCCS(C)(=O)=O)=CC(CCCO)=CC1c1ccc(CN2CCCC2)cc1` (stereo not given): the z-score in assay [1] was 0.0837 (inactive); in assay [3] it was 1.39 (inactive); in [4] it was -0.162 (inactive); in assay [5], -0.203 (inactive); in assay [6], 0.0374 (inactive); in [7], -0.0029. For the same molecule, the z-score in assay [8] is 0.526 (inactive); in assay [9], 0.0702 (inactive); in assay [10], -1.65; in [11], 1.46; in [12], -2.48; in assay [13] it was 1.81. The z-score is 0.101 in [14]; -0.268 in assay [15]; 1.82 in assay [16]; -0.469 (inactive) in assay [17]; 1.33 in [18]; -0.394 in assay [19]. For the same molecule, the z-score in [20] was 0.0251 (inactive). Besides, the composite z-score in assay [2] came out at 0.546.

The values above are taken from PubChem BioAssay.
